Test results reported in PubChem BioAssay AID1159580 (chemical genetic matrix, 2015).
Where “and” joins values, the source holds several entries; their conditions need not be identical. Equal entries are not always repeated. About 2,000 (36%) of roughly 5,500 compounds were called active. Inconclusive results (about 18%) are left out. No stated cut-off is given here; in the data, active means normalized growth mostly below about 0.91 (no sharp cut-off); inconclusive means no clear call, values can overlap the other calls; inactive means mostly above about 0.92. Some of the results follow.

Experiment: chemical genetic growth profiling, strain panel (AID 1159580);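 further: tested at 20 µM; growth read once vehicle control cultures reached saturation at 30 °C; 1 = growth at the plate median or of vehicle wells; lower values mean less growth of the strain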
Settings: S. cerevisiae deletion strains, growth OD

Measured: normalized growth

CCn1cc(C(=O)O)c(=O)c2ccc(C)nc21
inactive: locus YAL013W, strain DEP1, active compounds read low 0.938 and 0.977 | locus YAL040C, strain CLN3, active compounds read low 0.961 | locus YBL061C, strain skt5, active compounds read low 0.928 | locus YBR009C, strain hhf1, active compounds read low 0.947 | locus YBR021W, strain FUR4, active compounds read low 1.09 | locus YBR023C, strain chs3, active compounds read low 0.945 | locus YBR171W, strain sec66, active compounds read low 0.931 | locus YBR231C, strain swc5, active compounds read low 0.936 | locus YCL011C, strain gbp2, active compounds read low 0.939 | locus YCL016C, strain dcc1, active compounds read low 0.945 | locus YCL029C, strain bik1, active compounds read low 0.935 | locus YCL061C, strain MRC1 (second series), active compounds read low 0.961 | locus YCL061C, strain MRC1, active compounds read low 0.936 | locus YCL069W, strain vba3, active compounds read low 0.943 | locus YCR088W, strain abp1, active compounds read low 0.953 | locus YDL005C, strain med2, active compounds read low 0.983 | locus YDL035C, strain GPR1, active compounds read low 0.963 | locus YDL074C, strain BRE1, active compounds read low 1.06 | locus YDL101C, strain DUN1, active compounds read low 0.941 | locus YDL134C, strain PPH21, active compounds read low 0.912 | locus YDL185W, strain tfp1, active compounds read low 0.924 | locus YDR001C, strain nth1, active compounds read low 0.94 | locus YDR069C, strain doa4, active compounds read low 0.932 | locus YDR101C, strain arx1, active compounds read low 0.92 | locus YDR150W, strain NUM1, active compounds read low 0.936 and 0.96 | locus YDR159W, strain sac3, active compounds read low 1.07 | locus YDR162C, strain NBP2, active compounds read low 0.936 | locus YDR297W, strain sur2, active compounds read low 0.928 | locus YDR318W, strain mcm21, active compounds read low 0.963 | locus YDR334W, strain swr1, active compounds read low 0.916 | locus YDR335W, strain msn5, active compounds read low 0.937 | locus YDR363W, strain ESC2, active compounds read low 0.965 | locus YDR388W, active compounds read low 0.941 | locus YDR392W, strain spt3, active compounds read low 1.03 | locus YDR502C, strain sam2, active compounds read low 0.961 | locus YEL003W, strain gim4, active compounds read low 0.939 | locus YEL037C, strain rad23, active compounds read low 0.926 | locus YEL061C, strain CIN8 (second series), active compounds read low 0.935 | locus YEL061C, strain CIN8, active compounds read low 0.946 | locus YER002W, strain NOP16, active compounds read low 0.958 | locus YER015W, strain faa2, active compounds read low 0.947 | locus YER016W, strain bim1, active compounds read low 0.924 | locus YER110C, active compounds read low 0.9 | locus YER111C, strain swi4, active compounds read low 0.966 | locus YER155C, strain BEM2 (second series), active compounds read low 0.943 | locus YER155C, strain BEM2, active compounds read low 0.951 | locus YER167W, strain BCK2, active compounds read low 0.988 | locus YFR010W, strain ubp6, active compounds read low 0.974 | locus YGL078C, strain dbp3, active compounds read low 0.947 | locus YGL086W, strain mad1, active compounds read low 0.954 | locus YGL227W, strain vid30, active compounds read low 0.939 | locus YGL248W, strain PDE1, active compounds read low 0.906 | locus YGL253W, strain hxk2, active compounds read low 0.957 | locus YGR078C, strain PAC10, active compounds read low 0.997 | locus YGR135W, strain pre9, active compounds read low 0.916 | locus YGR229C, strain SMI1, active compounds read low 1 and 0.98 | locus YHR013C, strain ard1, active compounds read low 1.02 | locus YHR027C, strain rpn1, active compounds read low 0.938 | locus YHR030C, strain SLT2, active compounds read low 0.921 and 0.918 | locus YHR079C, strain IRE1 (second series), active compounds read low 0.932 | locus YHR079C, strain IRE1, active compounds read low 0.97 | locus YHR142W, strain chs7, active compounds read low 0.979 | locus YHR200W, strain rpn10, active compounds read low 0.963 | locus YIL066C, strain RNR3, active compounds read low 0.972 | locus YIL073C, strain SPO22, active compounds read low 0.97 | locus YIL125W, strain kgd1, active compounds read low 0.951 | locus YJL092W, strain hpr5, active compounds read low 0.961 | locus YJL095W, strain BCK1 (second series), active compounds read low 0.942 | locus YJL095W, strain BCK1, active compounds read low 0.949 and 0.948 | locus YJL115W, strain asf1, active compounds read low 0.956 | locus YJL129C, strain trk1, active compounds read low 0.972 | locus YJL154C, strain vps35, active compounds read low 0.959 | locus YJL164C, strain tpk1, active compounds read low 0.946 | locus YJL166W, strain qcr8, active compounds read low 0.94 | locus YJL187C, strain SWE1 (second series), active compounds read low 0.93 | locus YJR043C, strain POL32, active compounds read low 0.967 | locus YJR066W, strain TOR1, active compounds read low 0.899 | locus YJR075W, strain HOC1, active compounds read low 0.972 and 0.961
active: locus YAL021C, strain ccr4, active compounds read low 0.805 | locus YAL026C, strain drs2, active compounds read low 0.855 | locus YAL030W, strain snc1, active compounds read low 0.917 | locus YBR229C, strain ROT2, active compounds read low 0.914 | locus YBR279W, strain paf1, active compounds read low 0.924 | locus YDL040C, strain nat1, active compounds read low 0.923 | locus YDL192W, strain arf1, active compounds read low 0.9 | locus YDR137W, strain rgp1, active compounds read low 0.345 | locus YDR195W, strain ref2 0.691 | locus YGL167C, strain pmr1, active compounds read low 0.912 | locus YGL173C, strain kem1, active compounds read low 0.799 | locus YGL240W, strain doc1, active compounds read low 0.834 | locus YHR094C, strain hxt1, active compounds read low 0.923 | locus YHR129C, strain ARP1, active compounds read low 0.918 | locus YIR030C, strain dcg1, active compounds read low 0.914 | locus YJL134W, strain LCB3, active compounds read low 0.92 | locus YJL168C, strain set2, active compounds read low 0.895
